Screens deposited in PubChem BioAssay by National Center for Advancing Translational Sciences (NCATS).
Sampled rows, rich in hits. Any-hit rate of the full collection: about 0.69%.
Integrin act MD: activators of alpha7 integrin expression for muscular dystrophy; Potency, µM (highest dose often 38.3 µM), without a hit: at the highest dose activation, actives largely listed as activators; alpha7betagal myoblasts, beta-gal FDG fluorescence, 48 h; 350,000 compounds, 0.064% hits;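 note: potency is the fitted concentration of half-maximal effect; 100% = response of the positive control SU9516; nearly all actives have a fitted effect of over 60% in size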
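alpha7betagal+/- myoblasts (passage 13, 250/well) treated 48 h at 37C with compounds at 1:260 dilution of DMSO stock. Lysed, then beta-galactosidase activity read as FDG fluorescence (ex 480/em 540) after 30 min, with pre-read for autofluorescence.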
PKM2 act: activators of human pyruvate kinase M2; purified PKM2, Kinase-Glo ATP luminescence, activation; response scale: 0% is enzyme alone, no compound; P14618; Potency, µM (top dose mostly 57.5 µM), without a hit: top-dose activation, usual class: activators; AID 1631; 260,000 compounds, 0.34% hits; note: potency is the fitted concentration of half-maximal effect; % is set by controls: 0 for no effect and ±100 for the full control effect; nearly all actives have a fitted effect of over 55% in size
Target sequence (P14618 whole entry, looked up): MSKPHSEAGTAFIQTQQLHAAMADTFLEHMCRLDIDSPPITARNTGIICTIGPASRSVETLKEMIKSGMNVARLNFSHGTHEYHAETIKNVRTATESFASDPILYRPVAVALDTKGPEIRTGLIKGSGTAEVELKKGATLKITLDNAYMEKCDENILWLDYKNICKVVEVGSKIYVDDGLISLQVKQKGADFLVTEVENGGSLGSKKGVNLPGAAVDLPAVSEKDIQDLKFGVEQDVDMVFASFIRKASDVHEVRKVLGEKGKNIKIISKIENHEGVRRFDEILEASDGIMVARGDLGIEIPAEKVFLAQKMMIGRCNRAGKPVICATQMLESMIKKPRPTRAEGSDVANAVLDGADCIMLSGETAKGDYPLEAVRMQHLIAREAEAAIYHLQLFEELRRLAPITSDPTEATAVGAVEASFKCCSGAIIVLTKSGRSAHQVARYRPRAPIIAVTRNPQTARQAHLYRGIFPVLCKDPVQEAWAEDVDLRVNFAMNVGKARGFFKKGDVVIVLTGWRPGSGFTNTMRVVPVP
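hPK-M2, >95% pure; 0.1 mM ADP / 0.5 mM PEP final; imidazole pH7.2 buffer w/ 7 mM MgCl2, 50 mM KCl; 1 h RT; Kinase-Glo lum. Intermediate enzyme activity for dual inhibitor/activator qHTS.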
TCR activator: T cell receptor activation; primary human leukocytes, anti-CD3, IL-2 HTRF, 48 h; Potency, µM (doses to about 9.22 µM), for the others: at the highest dose activation of IL-2 secretion, hits mostly activators; 330,000 tested, under 10 active; AID 504894; note: % of control where 0% means no effect
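TCR engagement came from a-CD3 beads alone, with compounds added to primary human leukocytes for 48 hr. Secreted IL-2 bridged europium cryptate- and d2-labelled anti-IL-2 antibodies, giving FRET emission at 665nm after 320nm excitation.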
A-T KAP1 phos: potential ataxia-telangiectasia treatments restoring KAP-1 phosphorylation. F2112 A-T fibroblasts, KAP-1 phosphorylation AlphaLISA; neocarzinostatin DNA damage 30 min before lysis. Potency, µM (highest dose often 57.5 µM), inactives show at the top dose activation, most hits filed as activators. 320,000 compounds, 0.19% hits. AID 485349; note: potency is the fitted concentration of half-maximal effect; % of control where 0% means no effect; nearly all actives have a fitted effect of over 45% in size
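hTERT-immortalized A-T patient fibroblasts (F2112), 500 cells/well in OPTI-MEM, 1% FBS, got compounds for 60 min, then NCS for 30 min at 37C. Lysates were then assayed for phospho-KAP-1 by AlphaLISA (anti-pKAP1 donor, anti-KAP1 acceptor beads), 6 hr at 25C.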
Tb PFK block: T. brucei PFK enzyme inhibition; T. brucei PFK, ADP-Glo luminescence; Potency, µM (titrated, usually from 57.5 µM), for the others: at the top dose activity, negative = inhibition, hits mostly inhibitors; 330,000 compounds, 0.17% hits; AID 485367;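 note: potency is the fitted concentration of half-maximal effect; 0% = uninhibited 1x PFK enzyme wells and -100% = no-enzyme wells; nearly all actives have a fitted effect of over 60% in size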
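PFK 1.25 nM, F6P 0.5 mM, ATP 0.1 mM, 0.1 M TEA pH 8.0, 5 mM MgCl2, 0.01% Tween20, 0.1% BSA; 45 min RT. ADP-Glo readout. qHTS titration up to 57 uM; curves fitted, compounds curve-classed.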
IL-2 act: activates IL-2 in a cell-based reporter assay; IL-2 activation reporter assay, cell-based qHTS; stimulated with anti-CD3/CD4/CD28 beads; in transgenic mouse T cells; 360,000 compounds, 0.065% hits; activation, % (series mostly up to about 46 µM); in the data active = activation above about 50%; inconclusive = mostly about 30% to 49%; note: 0% is about no effect
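Readout is EGFP and DsRed signal by fluorescent plate cytometry after 18 h at 37 degrees C. Transgenic mouse T cells (750/well) received compound for 60 min before bead stimulation (anti-CD3, anti-CD4, anti-CD28); memory T cells served as non-tolerant control.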
HeLa viability: counter-screen for pyruvate kinase M2 activators: HeLa cytotoxicity; activity change, negative = cytotoxicity, % at 57.5 µM; HeLa viability, CellTiter-Glo ATP luminescence, 24 h; 230 tested, under 10 active; shares compounds with PKM2 act; AID 1898; note: % of control where 0% means no effect
* marks the source's active call; other numbers are inactive results; ? = inconclusive; . = no result given; [ ] = dose if it differs, or a comment. Unless noted, calls come from the whole dose curve; as a rule, active = well fitted curve in the direction sought with a large enough effect; inconclusive = small, poorly fitted or top-dose-only effect, or another doubt; inactive = no such curve, though single readings can be large; an effect the other way counts as inactive or inconclusive.

SMILES	Integrin act MD	PKM2 act	TCR activator	A-T KAP1 phos	Tb PFK block	IL-2 act	HeLa viability
O=[N+]([O-])c1cc(Cl)ccc1NCCc1ccccn1	?	?	-7%	-6%	-1%	0	.
N#Cc1ccc(CSc2ncnc3c2cnn3Cc2ccccc2)cc1	23%	20µM*	-4%	8%	-3%	0	-2
Cc1cccc(CN2CCN(c3nc4nonc4nc3NC3CC3)CC2=O)c1	-11%	3.5µM*	0%	0%	6%	-1	-4
CC(=O)Nc1ccc(S(=O)(=O)N2CCN=C2SCc2ccc(C)cc2)cc1	-20%	-2%	-1%	6%	3%	0	.
S=C(c1ccc(-c2ccc(Cl)cc2Cl)o1)N1CCCC1	-8%	8.9µM*	2%	10%	-8%	1	5
Cc1cc2c(s1)c1cnn(Cc3ccc(F)cc3F)c(=O)c1n2C	.	.	.	.	.	.	5
COC(=O)[C@@]1(Cc2ccc(F)cc2)[C@H]2c3cc(C(=O)N4CCCC4)n(CCN4CNCC4=O)c3C[C@H]2CN1C(=O)c1ccccc1	.	-7%	.	.	.	.	.
Cc1cc(C)c2[nH]c(C)c(CN3CCCCCC3)c(=O)c2c1	?	.	-3%	14%	11%	0	.
c1ccc(-c2nn3c(Cn4cnc5ccccc54)nnc3s2)cc1	-15%	3.2µM*	-5%	0%	-15%	-1	2
CCCN1C(=O)S/C(=C\c2ccc(N3CCOCC3)cc2C)C1=O	.	-6%	.	-2%	-5%	.	.
O=S(=O)(c1ccc(Cl)cc1)N1CCN(S(=O)(=O)c2ccc3c(c2)OCCO3)CC1	.	.	.	.	.	.	?
COC(=O)C1=C(C(=O)OC)[C@@H]2Nc3ccccc3[C@@]23C[C@@H](C(=O)OC)N(S(=O)(=O)c2ccc(C)cc2)C3=N1	.	-7%[11.5 µM]	.	.	.	.	.
CCN1CCc2c(sc(NC(=O)Cc3ccccc3)c2C(N)=O)C1	-18%	-7%	3%	-3%	-1%	-4	.
Cc1cc(C(=O)OCC(=O)N2CCOCC2)c2ccccc2n1	9%	3.5µM*	1%	8%	2%	-3	0
Cc1ccc(C)c2[nH]c(=O)c(CN(Cc3ccco3)C(=O)Nc3ccccc3)cc12	11%	7.9µM*	-2%	-10%	-6%	-1	?
COc1ccc(CN2CCCC(C(=O)c3ccc4c(c3)OCO4)C2)c(F)c1 (configuration not stated)	0%	.	-8%	6%	6%	-2	.
CCOc1cc(/C=C2/SC(=O)N(CC(=O)N3CCc4ccccc4C3)C2=O)ccc1OCC(=O)O	10%	?	9%	-2%	-2%	0	.
Cn1ccc2cc(S(=O)(=O)N3CCN(S(=O)(=O)c4c(F)cccc4F)CC3)ccc21	.	.	.	.	.	.	-4
O=C(Cn1nnc(-c2ccccc2)n1)N1CCN(S(=O)(=O)c2ccc(Cl)cc2)CC1	0%	2.5µM*	.	-4%	-1%	-3	3
CC(=O)Nc1cc2c(s1)c1cnn(Cc3ccccc3F)c(=O)c1n2C	.	.	.	-13%	-8%	.	2
CC(C)c1ccc(C(=O)N2CCN(c3cnn(C)c(=O)c3Cl)CC2)cc1	6%	3%	.	0%	-2%	1	.
COC(=O)c1c(NC(=O)CCc2ccc(C)o2)sc(C)c1C	-3%	7.9µM*	-3%	31%	8%	-3	-1
CCOC(=O)c1c(-c2ccc(C)o2)csc1NC(=O)CN1CCN(CC)CC1	-68%	?	-1%	6%	-9%	-2	.
N#C/C(=C\c1ccc(Cl)cc1)c1nc(-c2ccco2)cs1	2%	-5%	-8%[46.1 µM]	4%	-7%	-2	.
CCc1cc2c(s1)c1cnn(Cc3ccccc3F)c(=O)c1n2C	.	.	.	.	.	.	?
SMILES	Integrin act MD	PKM2 act	TCR activator	A-T KAP1 phos	Tb PFK block	IL-2 act	HeLa viability
COc1ccc(C(=O)NCCN2C(=O)S/C(=C\c3cccnc3)C2=O)cc1[N+](=O)[O-]	-34%	3.5µM*	4%	1%	3%	0	-9
Cc1cccc(OCCSc2nc3c([nH]2)c(=N)ncn3Cc2ccccc2)c1	-10%	4%	-7%[46.1 µM]	-1%	0%	-1	.
Cn1ccs/c1=N\S(=O)(=O)c1ccc(F)cc1	1%	-20%	8%	1%	-4%	0	.
O=c1[nH]c(=O)c2nc(-c3ccc(Cl)cc3)cnc2[nH]1	-10%	1%	-3%	-4%	6%	1	.
Cc1ccc(S(=O)(=O)N2CCCN(S(=O)(=O)c3ccc4ccccc4c3)CC2)cc1	26%	0.71µM*	5%[46.1 µM]	5%	-1%	-1	-18
COCCN(CCOC)c1nc(C)nc2c1nc(-c1ccccc1)n2CC1CCN(C)CC1	.	-2%	.	.	.	.	.
O=C(Cn1ncc2c3ccccc3n(Cc3ccccc3F)c2c1=O)N1CCN(c2ccccn2)CC1	2%	1%	-6%	6%	-1%	-5	.
COc1ccc(S(=O)(=O)N2CCOCC2)cc1C(=O)N(C)CCOc1ccc(Cl)cc1	?	.	.	7%	-3%	0	.
COc1ccccc1S(=O)(=O)Nc1ccc(S(=O)(=O)Nc2nccs2)cc1	-17%	.	-7%	-10%	-1%	0	.
O=S(=O)(NCCCCCNS(=O)(=O)c1c(F)cccc1F)c1ccc2c(c1)OCCO2	.	.	-12%	4%	-1%	0	-2
COc1ccc(CCNc2ccc(S(=O)(=O)N3CCCC3)cc2[N+](=O)[O-])cc1	5%	3.2µM*	-4%[46.1 µM]	-7%	0%	-4	-4
CCCCC1=CC2=CC(=O)C(C)(OC(=O)CC)C(=O)C2=CN1CCCN(CC)CC (configuration not stated)	.	-1%[11.5 µM]	.	.	.	.	.
COc1cc2cc(C#N)c(SCC(=O)Nc3cc(C)on3)nc2cc1OC	20%	0.22µM*	7%	3%	?	-1	-5
COC(=O)N1C(C)=Cc2ccccc2C1CC(C)=O (configuration not stated)	.	2%[11.5 µM]	.	.	.	.	.
O=C(O)c1c(Sc2ccccc2)c2cc(Cl)ccc2n1Cc1ccc(Cl)cc1	.	-1%	.	.	.	.	.
COc1ccccc1OCCn1c(C(C)O)nc2ccccc21 (configuration not stated)	-11%	0%	-3%	9%	4%	1	.
CCCCS(=O)(=O)N1CCc2nc(-c3ccccc3)c3c(c2C1)CO[C@@H](C)C3	.	-2%[11.5 µM]	.	.	.	.	.
COc1cccc(C=C(C#N)C(=O)c2ccccc2)c1	.	.	.	.	.	1	.
CCOc1cc(-c2noc(CCC(=O)Nc3cccnc3)n2)ccc1OC	-6%	1.4µM*	3%	-24%	0%	0	-4
CCC1=Nc2cc(C(=O)NCc3ccco3)ccc2Sc2ccc(Cl)cc21	-27%	18%	1%[46.1 µM]	-10%	1%	-1	.
